Results published in PubChem BioAssay (NCI).
This is part of a sample that, as a whole, favours compounds with a hit. Of some 83,000 tested, about 20% had one in any assay.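 Growth was measured after 48 h exposure to one concentration of compound in 96-well plates. Values under 10 count as active.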 Values without a mark were called inactive. Active and inactive are the calls of the source.

system: SR leukemia; test: NCI-60 one-dose screen, 48 h (100 = growth as untreated, 0 = no growth, -100 = all killed); conditions: 10 µM unless noted

SMILES	growth
CCOC(=O)c1c(NC(=O)c2ccc(C(C)C)cc2)sc2c(CN(C)C)c(O)ccc12	-21.5% (active)
CCOC(=O)c1cnc2ccccc2c1Cl	109%
CCN(CC)c1nc(SCc2ccccc2Cl)ncc1C	95.6%
O=C1Nc2ccc(I)cc2C1=O	100%
O=S(=O)(NCCNc1nccc(-c2c(-c3cccc(F)c3)nc3occn23)n1)c1ccc(Br)cc1	65.6%
CC(C)c1ccc(COCc2cc(CN3CCCC3)c(O)c3ncccc23)cc1	-6.27% (active)
COc1ccc2cc(C(=O)c3coc4ccc(O)cc34)ccc2c1	78.9%
O=C(CI)NC1Oc2ccccc2-c2oc(=O)c(-c3ccccc3)cc21 (stereo not given)	-33.5% (active)
Cc1ccc(-n2c(=S)[nH]c3sc4c(c3c2=O)CCC(=O)C4)cc1	28.5%
C=CCn1c(SCC(=O)Nc2ccc(C(=O)/C=C/c3cc4cc(OC)ccc4nc3Cl)cc2)nnc1-c1ccc(Br)cc1	58.4%
COc1cccc(/C=C/C(=O)c2cc3c(N)c(C(=O)Nc4ccccc4)sc3nc2C)c1	10.8%
O=C1C(Cl)=C(Oc2ccccc2)C(=O)c2ccccc21	48.8%
CC(C)OC(=O)c1ccc2[nH]c(O)c(C(=Nc3ccc(N(C)C(=O)CN4CCN(C)CC4)cc3)c3ccccc3)c2c1	-20.3% (active)
N#CC1C=CN(CC(N)=O)c2ccc3cccnc3c21 (stereo not given)	85.1%
S=C(Nc1ccc(-c2nc(N3CCOCC3)c3cccn3n2)cc1)Nc1cccnc1	36.7%
Cc1cc2c(O)c(-c3cccc(Cl)c3)c3sc(=O)oc3c2cc1C	18.6%
COC(=O)[C@H]1CCCN1C[C@@H](O)CN1C(=O)/C(=C\c2cc(OC)c(OC)c(OC)c2)c2ccccc21	78%
CS(=O)(=O)Nc1cc(-c2ccc3ncnc(Nc4c(Cl)ccc5c4OCO5)c3c2)cnc1Cl	-8.28% (active)
COc1ccc(C(=S)N2CCN(c3ccccc3Cl)CC2)cc1OC	39.9%
CC(C)N1CN2C(=S)NC3C2N(C1)C(=S)N3C (stereo not given)	88.6%

SMILES	growth
O=C(c1ccc(-c2nc(CSc3nc4ccccc4s3)no2)cc1)N1CCSCC1	43%
O=Nc1c(-c2c(O)[nH]c3ncccc23)[nH]c2ccccc12	32.8%
O=C(CSc1nnc2n1S(=O)(=O)c1ccccc1N2c1ccccc1)Nc1nc2ccc(F)cc2s1	62.9%
O=C1/C(=C/c2ccccc2Br)COc2ccc(O)c(O)c21	14.7%
CCOC(=O)C(=Cc1cccc(Br)c1)C(=O)OCC	3.67% (active)
COC(C(=O)[C@@H](O)[C@@H](C)O)[C@@H]1Cc2cc3cc(O[C@H]4C[C@@H](O[C@H]5C[C@@H](O)[C@H](O)C(C)O5)[C@H](O)C(C)O4)cc(O)c3c(O)c2C(=O)[C@H]1O[C@H]1C[C@@H](O[C@H]2C[C@@H](O[C@H]3C[C@@H](OC)[C@H](O)C(C)O3)[C@@H](O)C(C)O2)[C@H](O)C(C)O1 (stereo not given in full)	33.9%
Cc1ccc(-c2cc(-c3ccc(Cl)cc3)nc(NC(=O)c3cccnc3)n2)cc1	89.1%
Fc1cccc(CNc2c3ccccc3nc3ccccc23)c1F	38.2%
CN(C)CC(=O)Nc1ccc2ncnc(Nc3ccc(Oc4cccc(C(F)(F)F)c4)c(Cl)c3)c2c1	-1.46% (active)
Cc1cc(N)c2cc(NC(=O)/C=C\c3ccccc3Cl)ccc2n1	7.11% (active)
N#CC1=C(N)Oc2c(sc3c(F)cccc23)C1c1ccc(F)cc1 (stereo not given)	30.6%
C/C(=C(/c1ccc(Cl)cc1)c1ccc(OCCN2CCCC2)cc1)c1ccc(Cl)cc1	4.02% (active)
COC(=O)c1ccc2c(c1)C(=O)c1c-2n(CCCN)c(=O)c2cc([N+](=O)[O-])ccc12	-45.3% (active)
CS(=O)(=O)C1=CN(CCO)C(=O)N2CCCN=C12	115%
O=C1Nc2ccccc2[C@]12CC(c1ccccc1)=NN2	21.6%
O=C(Cn1c(=O)sc2nc3ccccc3nc21)Nc1ncc(Cc2cccc(Cl)c2Cl)s1	101%
O=C(N/N=C/c1ccc(F)cc1)c1ccc(C(F)(F)F)nc1Nc1cccc(C(F)(F)F)c1	-30.5% (active)
COC(=O)[C@]1(C)CCC[C@]2(C)[C@H]3C[C@H]4C(C(C)C)=C[C@]3(CC[C@H]21)[C@H]1[C@@H]4[C@@H](OCCC#N)CC[C@@H]1OCCC#N	2.88% (active)
CN(C)c1ccc(Nc2cc(-c3cccc(OC(F)(F)F)c3)nc3ccc(N4CCCC4)cc23)cc1	-14.6% (active)
CCn1c(=S)sc2c(Nc3ccc(F)cc3)nc(-c3cccnc3)nc21	95.6%
